The experiment is described as follows: Parental Cell Counter Screen Assay for Epigenetic Modulators. The settings on record: parental c127i cells, compound fluorescence imaging, 30 h. The text has this: NIH Molecular Libraries Screening Centers Network [MLSCN] NIH Chemical Genomics Center [NCGC] MLSCN Grant: 1 X01 MH079860-01 Assay Provider: Elisabeth D. Martinez, University of Texas SW Medical Center NCGC Assay Overview: This assay is a counter screen for the Locus Derepression (LDR) assay (PubChem AID 597). The LDR assay detects the derepression of a GFP reporter that is stably integrated in a region of the genome of murine c127i mammary cells that is presumably silenced. Compounds that cause derepression of the locus to express GFP are identified by enumerating GFP positive cells using a laser-scanning microplate cytometer. […] Compounds active in the parental c127i cells are likely fluorescent.
NCGC Assay Protocol Summary: Two hundred and fifty cells in 5 uL per well were dispensed into black, clear-bottom 1536-well plates. Twenty-three nL compound was transferred to the assay plate and cells were incubated 30 hours at 37 C. Medium was removed, cells were washed two times with PBS, and fluorescent cells were enumerated as objects between the sizes of 20 to 120 um width and depth using a laser-scanning microplate imager (Acumen Explorer Ex3, TTP Labtech).

The source made the active and inactive calls.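 The calls were made as follows: active = compound that made reporter-free parental cells show up as glowing objects under laser imaging, so likely a fluorescent false positive; inactive = the rest.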

On to `CN1CSC(=S)N(C)C1`, for which the result was inactive.

Source of the values: PubChem BioAssay AID990 (National Center for Advancing Translational Sciences (NCATS), 2007).
